HT1080 IDH1KD tx: HT-1080 IDH1 knockdown cell toxicity (counter line) | Potency, µM (titrated, usually from 46.1 µM), for the others: top-dose activity, negative = toxicity, actives largely listed as cytotoxic | hit rate 2% among 360,000 | HT-1080 IDH1 knockdown viability, ATP luminescence, 48 h;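 further: potency means the concentration at half of the fitted maximal effect; 0% = DMSO wells and -100% = cell-free medium wells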
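Knockdown cells (IDH1KD HT-1080) received compounds 2 h after plating at 750 cells/well and were kept 48 h at 37 °C in 5% FBS RPMI. A CellTiter-Glo luminescence read gave % activity for curve fitting.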
KB-3-1 tox: KB-3-1 parental cell cytotoxicity; Potency, µM (doses to about 46.1 µM), actives largely listed as cytotoxic; KB-3-1 viability, CellTiter-Glo ATP luminescence, 72 h; hit rate 1.4% among 400,000; further: potency means the concentration at half of the fitted maximal effect; nearly all actives have a fitted effect of over 60% in size
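Cytotoxicity in the drug-sensitive parental line KB-3-1 was scored as loss of CellTiter-Glo luminescence following 72 h incubation with compound. Values come from curve fitting of normalized concentration-response data.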
IL-1B inflam inh: inhibitors of inflammasome signaling (IL-1 beta secretion) | THP-1 LPS/ATP IL-1B secretion, AlphaLISA, 16 h; stronger effect = lower value | activity change, % at 57.5 µM | hit rate 4.7% among 360,000 | AID 743279; in the data active means activity change below about -50%; inconclusive means mostly about -30% to -49%
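Secreted IL-1B measured by AlphaLISA bead assay after 16 h compound exposure of THP-1 cells; compounds (final up to 57.5 uM) added 1 h before LPS (250 ng/mL) and ATP (1.25 mM) stimulation; lower signal means less secretion.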
HT1080-NT tox: kills 2HG-producing HT-1080-NT fibrosarcoma cells. hit rate 1.6% among 360,000. Potency, µM (series often up to 46.1 µM), inactives show at the highest dose activity, negative = less viability, usual class: cytotoxic. HT-1080-NT fibrosarcoma viability, CellTiter-Glo ATP luminescence, 48 h;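 further: NT is the 2HG producing partner of a matched IDH1 knockdown line; potency means the concentration at half of the fitted maximal effect; 0% = DMSO-treated cells and -100% = media-only wells without cells; nearly all actives have a fitted effect of over 55% in size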
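Fibrosarcoma NT cells, 750 per well in 5% FBS RPMI, were exposed to compound for 48 hours. Viability: CellTiter-Glo luminescence.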
KB-V1 cytotox: KB-V1 MDR subline cytotoxicity; AID 1347076; Potency, µM (top dose mostly 46.1 µM), actives largely listed as cytotoxic; hit rate 3.4% among 400,000; KB-V1 MDR cells viability, CellTiter-Glo, 72 h; further: potency means the concentration at half of the fitted maximal effect; nearly all actives have a fitted effect of over 60% in size
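KB-V1 cells (P-gp-expressing MDR subline of KB-3-1) in phenol-red-free DMEM with 10% FBS were exposed to library compounds over a concentration series for 72 h at 37 degrees C. Viability read by CellTiter-Glo luminescence; concentration-effect curves fitted after normalization.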
Numbers without * were called inactive; i = inactive; u = inconclusive; x = no result given. Hits are enriched below; roughly 8.8% of the tested compounds scored in any of these assays. Unless noted, the call rests on the fitted dose curve; in most records, active means well fitted curve in the direction sought with a large enough effect; inconclusive means small, poorly fitted or top-dose-only effect, or another doubt; inactive means no such curve, though single readings can be large; an effect the other way counts as inactive or inconclusive. Unless noted, on the % scale 0 is the no-effect control and ±100 the full control effect.

SMILES	HT1080 IDH1KD tx	KB-3-1 tox	IL-1B inflam inh	HT1080-NT tox	KB-V1 cytotox
O=C1c2cccc3cccc(c23)C(=O)N1CCN1CCN(C(=S)Nc2ccccc2)CC1	0%	i	u	12%	18µM*
Cn1c(=O)c2c(ncn2CC(=O)Nc2nc(-c3ccccc3Cl)cs2)n(C)c1=O	-30%	u	36	-28%	21µM*
CCCn1c(-c2ccccc2)cc(SC)c(C#N)c1=O	-6%	i	-13	-2%	i
Cc1cc(/C=C2\SC(=Nc3ccccc3)NC2=O)c(C)n1-c1ccc(S(N)(=O)=O)cc1	5.2µM*	4.1µM*	-13	7.3µM*	u
O=C(NNC(=O)c1cc(-c2cccnc2)nc2ccccc12)Nc1ccc(Cl)cc1	u	u	-96*	u	i
Cc1ccc(Nc2nc(N3CCOCC3)nc(N3CCOCC3)n2)cc1C	-9%	i	-60*	1%	i
Cn1c2ccccc2c2cc(/C=N/NC(=O)c3cc(O)cc(O)c3)ccc21	-28%	i	-86*	-15%	u
CSc1ccc2nnc(-c3cccc(F)c3)n2n1	-29%	i	7	-9%	13µM*
COc1ccc2c(C)c(Cl)c(=O)oc2c1	14%	i	-5	8%	i
Cc1cccc(NC(=S)NCCc2ccccn2)c1	26%	i	-14	13%	i
Cc1cc(C)c(C)c(S(=O)(=O)N2CCN(CC(=O)c3c(N)n(Cc4ccccc4)c(=O)n(C)c3=O)CC2)c1C	6%	u	-29	9%	15µM*
COc1cc(NC(=O)Cn2c(=O)oc3cc(S(=O)(=O)N4CCCCCC4)ccc32)cc(OC)c1	x	i	x	x	u
CC(C)(C)NC(=O)C(c1ccccc1)n1c(=O)c(-c2cc3ccccc3[nH]2)nc2ccccc21 (stereo not drawn)	u	u	68	u	23µM*
Cc1ccc(SCC(=O)Nc2ccc3oc(-c4cccc(Cl)c4)nc3c2)cc1	x	i	x	x	i
COCCN1CCN(C(=O)c2cc(COc3ccc(F)cc3F)on2)CC1	-12%	i	i	-17%	i
CCCCOC(=O)n1c(SCC(=O)N(C)C)nc2ccccc21	4%	i	0	-1%	16µM*
CC(C)NC(=O)N(C)C[C@H]1Oc2ccc(NS(=O)(=O)c3ccc(F)cc3)cc2C(=O)N([C@H](C)CO)C[C@@H]1C	0%	i	-7	6%	i
CC(C)c1c(C(=O)N/N=C/c2cccc(OCc3ccccc3)c2)nnn1-c1nonc1N	-10%	i	-84*	0%	i
CC1Cc2cc(/C(O)=C3/C(=O)C(=O)N(CCCN4CCOCC4)C3c3ccc(C(C)C)cc3)ccc2O1 (stereo not drawn)	-3%	i	15	-1%	i
COc1cccc(N2CCc3c(C)nc4ccc(Cl)cc4c32)c1	21µM*	u	-96*	u	16µM*
CCOC(=O)c1c(C)oc2ccc(N(C(C)=O)S(=O)(=O)c3c(C)cc(C)cc3C)cc12	x	23µM*	x	x	4.1µM*
CCOC(=O)N1CCN(C(=O)c2ccc(CSc3ccc(Cl)cc3)cc2)CC1	u	i	-80*	-25%	i
S=C(NCc1cccs1)Nc1ccccc1	-1%	i	0	0%	u
COc1cccc(NC(=O)c2csc3c2CCCCC3)c1	x	i	x	x	i
CC(OC(=O)c1nn(C)c(=O)c2ccccc12)C(=O)Nc1ccc(S(N)(=O)=O)cc1 (stereo not drawn)	-2%	i	12	1%	i
SMILES	HT1080 IDH1KD tx	KB-3-1 tox	IL-1B inflam inh	HT1080-NT tox	KB-V1 cytotox
CCCNC(=S)NC1CC2CCC(C1)N2Cc1ccccc1 (stereo not drawn)	3%	i	-4	4%	i
CCCCN1CC(COCc2ccccc2)Oc2ccccc2S1(=O)=O (stereo not drawn)	-1%	i	-14	-13%	i
Oc1ccc2ccccc2c1/C=N/Nc1ccccc1	-17%	u	1	-18%	i
CCOc1ccc2nc(N3CCCC(C(=O)NCCCN4CC(C)CC(C)C4)C3)sc2c1 (stereo not drawn)	u	u	-53*	16µM*	i
Cc1ccccc1C=Nc1ccccc1C(N)=O	16µM*	3.7µM*	-1	16µM*	u
N=c1nc(N)nc2n1NC(c1ccc(F)cc1)=CS2	u	i	u	u	1.3µM*
O=C1/C(=C/c2ccco2)SC(=S)N1CCC(=O)N1CCCCC1CCO (stereo not drawn)	-2%	u	-76*	-7%	i
COc1cccc(NC(=O)CN(C)C(=O)c2ccc(NC(=O)CC3SC(N4CCCC4)=NC3=O)cc2)c1 (stereo not drawn)	-6%	i	0	6%	u
COc1cccc(Oc2cnc(N)nc2-c2ccc(OC)cc2O)c1	-75%	6.5µM*	23	u	2.6µM*
O=C(C=Cc1ccccc1)c1cc(Br)ccc1O	0%	i	-22	-1%	i
CSc1ccccc1NC(=O)CN(Cc1ccccc1)S(C)(=O)=O	0%	i	-3	5%	21µM*
O=C(NCc1nnc2c(C(F)(F)F)cc(Cl)cn12)C1CCCC1	6%	i	4	9%	i
Cc1cccc(CCN(CC(=O)NC2CCCCC2)C(=O)c2csnn2)c1	-17%	i	1	1%	i
Cc1ccc(CNC(=O)c2c(-c3ccc(Br)cc3)noc2C)o1	x	i	x	x	i
CC1CCCN(c2nc3ccsc3c(=O)s2)C1 (stereo not drawn)	-5%	u	5	0%	16µM*
COC(=O)[C@@]12C[C@@H](CC(=O)NCCC(C)C)C(=O)N(Cc3ccc4c(c3)OCO4)C1=CCC(C)(C)C2	u	i	-55*	u	u
CCOC(=O)N(C)S(=O)(=O)c1ccccc1[N+](=O)[O-]	18%	u	-5	-4%	i
Oc1ccc(C[C@@H]2CNCCN2CCC23CC4CC(CC(C4)C2)C3)cc1	23µM*	i	-11	u	i
Nc1[nH]n(-c2ccccc2)c(=O)c1N=Nc1ccc2c(c1)OCCO2	-13%	i	-73*	-16%	i
Cc1ccc(C)c(NS(=O)(=O)c2ccc(OCC(=O)N3CCOCC3)cc2)c1	-7%	i	-1	-6%	i
CCCC(=O)NC(c1ccc2c(c1)OCO2)c1cc(Cl)c2cccnc2c1O (stereo not drawn)	3.7µM*	u	-82*	8.2µM*	u
COc1ccc2c(c1)[C@H]1[C@H](CO2)[C@H](c2ccccc2)[C@]2(C)C(=O)Nc3ccc(C)cc3C(=O)N12	-16%	u	-28	-26%	i
O=C(Nc1ccccc1)N1CCCC(c2nc(-c3ccc(F)cc3)no2)C1 (stereo not drawn)	-10%	i	-15	-4%	u
COC(=O)c1cc(C)nc(Nc2nc(C(N)Cc3ccc(F)cc3)cs2)n1 (stereo not drawn)	4%	i	-10	-4%	i

Source: PubChem BioAssay
